High-throughput results deposited in PubChem by National Center for Advancing Translational Sciences (NCATS).
D2 ag-1: activates the human D2 dopamine receptor; P14416; HEK293 T-REx D2 cells, calcium flux agonist mode; activation, % at 2 µM; hit rate 0.53% among 340,000; AID 485358;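 active = activation over 3 SD above normal in the single-dose calcium agonist read, cut at about 30% in these data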
Target sequence (P14416 whole entry, looked up): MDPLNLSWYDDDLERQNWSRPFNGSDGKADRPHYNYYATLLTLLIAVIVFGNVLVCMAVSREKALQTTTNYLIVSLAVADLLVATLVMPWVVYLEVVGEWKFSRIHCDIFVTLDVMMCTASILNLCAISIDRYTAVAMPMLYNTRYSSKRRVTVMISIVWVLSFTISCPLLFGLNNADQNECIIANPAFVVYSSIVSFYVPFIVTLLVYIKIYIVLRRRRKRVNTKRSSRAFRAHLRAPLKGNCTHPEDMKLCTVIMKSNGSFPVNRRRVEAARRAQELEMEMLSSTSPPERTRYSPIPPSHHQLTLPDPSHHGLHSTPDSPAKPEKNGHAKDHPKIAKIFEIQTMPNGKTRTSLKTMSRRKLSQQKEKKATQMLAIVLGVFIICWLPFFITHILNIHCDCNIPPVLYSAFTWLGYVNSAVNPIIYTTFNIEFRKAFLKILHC
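Agonism is scored from calcium flux in a force-coupled, inducible HEK293 cell line expressing D2, read kinetically for 180 s after compound addition against dopamine controls.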
D2 ag-2: human D2 receptor agonism in beta-arrestin assay. DiscoveRx PathHunter D2 beta-arrestin, luminescence, 90 min; 100% = 57 uM dopamine signal. activation, % (concentration not given with the values). hit rate 0.084% among 360,000; in the data active = activation above about 40%; inconclusive = between about 15% and that limit
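Agonist mode: compounds alone added to overnight-plated D2 PathHunter cells for 90 min at 37 C, with 57 uM final dopamine (EC100) defining full response. Beta-arrestin recruitment detected by chemiluminescent reagent, read after 1 h at ambient temperature.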
D2 PAM-1: potentiates the human D2 dopamine receptor allosterically. DiscoveRx D2 beta-arrestin cells, luminescence, 90 min; 100% = 57 uM dopamine signal. P14416. potentiation, % (concentration not given with the values). hit rate 0.23% among 360,000; in the data active = potentiation above about 50%; inconclusive = mostly about 30% to 49%
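PathHunter beta-arrestin assay in DiscoveRx D2 cells. Compounds were added with an EC20 of dopamine (50 nM final) for 90 min at 37 deg C. Luminescence was read 1 h after detection reagent, with 57 uM dopamine as the EC100 control.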
D2 PAM-2: D2 dopamine receptor (human) potentiation | AID 485347 | potentiation, % at 10 µM | hit rate 0.34% among 340,000 | HEK293 T-REx D2, calcium flux, EC20 dopamine potentiation | P14416;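 active = potentiation over 3 SD above the plate norm, cut at about 30% in these data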
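Using a no-wash calcium dye in inducible, force-coupled HEK293 Trex cells expressing D2, we tracked fluorescence each second for 180 s after compound, then for 180 s after EC20 dopamine to detect augmented signalling.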
D2 antagonist: antagonizes the human D2 dopamine receptor | inhibition, % at 10 µM | AID 485344 | hit rate 2% among 340,000 | HEK293 TREx D2 cells, calcium flux, dopamine EC80; in the data active = inhibition above about 30%; inactive = below that, where a call was filed
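Dopamine at EC80 is the agonist stimulus; test compounds precede it by 180 s. Calcium flux read kinetically in a force-coupled, inducible HEK293 T-REx D2 cell line.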
Large screens that a line does not name were inactive. An excerpt weighted towards active compounds, which were near 2.4% of everything screened.

COc1ccc2ccccc2c1CN1CCN(C)CC1	D2 antagonist 40
O=C(CNS(=O)(=O)c1ccccc1)OCC(=O)c1ccc([N+](=O)[O-])cc1	none
CNCCOc1ccccc1-c1ccccc1	D2 antagonist 45
CC(=O)N1CCN(c2ccccc2NC(=O)c2cccs2)CC1	none
Nc1c(C(=O)c2ccccc2)sc(Nc2ccc(Cl)c(Cl)c2)c1C(=O)Nc1ccccc1	none (no result: D2 ag-2, D2 PAM-1, D2 antagonist)
COc1ccc(OCCCN2CCc3ccccc3C2)cc1	D2 antagonist 71.9
CC1Cc2nc(SCC(=O)N3CCc4ccccc43)n(C)c(=O)c2S1 (configuration not stated)	none
Cc1ccc(OCCC(=O)N2CCN(c3ccc(O)cc3)CC2)cc1	none
O=C(COC(=O)c1cc(S(=O)(=O)N2CCOCC2)ccc1Cl)Nc1ccccc1Cl	none
COc1cc(C2c3c(-c4c(C)cc(C)cc4O)n[nH]c3C(=O)N2Cc2ccco2)cc(OC)c1OC (configuration not stated)	none (no result: D2 ag-2, D2 PAM-1, D2 antagonist)
C=CCc1ccc(OCCOCCN(C)C)c(OC)c1	D2 PAM-2 30.7
N#Cc1c(NC(=O)/C=C/c2ccco2)sc2c1CCCC2	D2 antagonist 57.3
CCCCC(=O)N(C)c1c(CC)nc2c(OCCC)cccn12	none (no result: D2 ag-1, D2 PAM-2, D2 antagonist)
Cc1oc(-c2ccc(C(=O)NCCc3ccc(Cl)cc3)cc2)nc1CSc1ccccc1	none (no result: D2 ag-2, D2 PAM-1, D2 antagonist)
COc1ccc(OC)c(NC(=O)CSc2nncc3ccccc23)c1	none
c1ccc(OCCOCCN2CCc3ccccc3C2)cc1	D2 antagonist 64.9
CCOC(=O)C(C(=O)N(C)Cc1ccccc1)C1CCCCC1 (configuration not stated)	none
COc1ccc(S(=O)(=O)N2CCC(C(=O)NCCN3CCOCC3)CC2)cc1C	D2 antagonist 34
CCN(CC)C(=O)COc1ccc2oc(C)c(C(=O)OC(C)C)c2c1	D2 antagonist 31
COC(=O)c1cc(C(=O)OC)cc(-n2c(C)cc(C(=O)COC(=O)CNS(=O)(=O)c3ccc(C)cc3)c2C)c1	D2 antagonist 60
CC(=O)N1CCc2c(sc3c2c(=O)n(-c2ccccc2)c(=O)n3CC(=O)c2ccc(F)cc2)C1	none (no result: D2 ag-2, D2 PAM-1, D2 antagonist)
COc1ccc(Cl)cc1NC(=O)CSc1nc(N2CCOCC2)nc(N2CCOCC2)n1	none
O=C(CSc1nnc(-c2ccco2)n1-c1ccccc1)N1CCN(C(=O)c2ccco2)CC1	D2 antagonist 65 (no result: D2 PAM-2)
Cc1ccc(C(=O)NNC(=S)NC(=O)c2ccccc2)cc1	none (no result: D2 ag-1, D2 PAM-2, D2 antagonist)
O=C(CN1CCN(c2ccc(O)cc2)CC1)Nc1ccc(S(=O)(=O)N2CCCC2)cc1	D2 ag-2 48.9 (no result: D2 ag-1, D2 PAM-2, D2 antagonist)
COCCn1c(C)cc(C(=O)COC(=O)/C=C/c2c(C)nn(C3CCS(=O)(=O)C3)c2Cl)c1C (configuration not stated)	none
CCOC(=O)C1CCN(CCC(=O)Nc2ccc(Cl)cc2)CC1	none
CCN1CCN(C(=O)c2oc(=O)c3ccccc3c2-c2ccc(C)cc2)CC1	D2 antagonist 59
Cc1ccc(/C=N/NC(=O)CSc2nnc(-c3ccccc3)n2-c2ccc(Cl)cc2)o1	D2 PAM-1 54
CCc1ccc(S(=O)(=O)Nc2ccc3c(c2)n(C)c(=O)c(=O)n3C)cc1	none (no result: D2 ag-2, D2 PAM-1, D2 antagonist)
O=C(O)/C=C/c1ccc([N+](=O)[O-])o1	none
COc1cc(-c2nc(Cn3nnc(C(=O)Nc4ccccc4)c3C)c(C)o2)cc(OC)c1OC	none (no result: D2 ag-2, D2 PAM-1, D2 antagonist)
Cc1c(Cl)c([N+](=O)[O-])nn1CC(=O)NCc1cccnc1	D2 antagonist 39
Cc1ccc(CNC(=O)c2cc(C3CC3)nc3c2cnn3C(C)C)cc1	D2 antagonist 39
COc1ccccc1CNc1nc(-c2ccco2)nn1S(=O)(=O)c1ccc(Cl)cc1	none (no result: D2 ag-2, D2 PAM-1, D2 antagonist)
Clc1ccccc1Cn1nnc2c(N3CCCC3)ncnc21	none
Cc1cc2nc(N)sc2cc1C	D2 antagonist 34
O=C(CN1CCN(C(=O)c2ccco2)CC1)NCc1ccc(Cl)cc1	D2 antagonist 32
CN(CCNC(=O)c1cn(C)c2ccc(S(=O)(=O)N(C)C)cc2c1=O)CCc1ccccc1	D2 antagonist 45
